Screening data deposited in PubChem by Broad Institute.
The list is a sample of the results.
aSyn UTR act – Activators working through SNCA 5'UTR binding (MLPCN); activity score, % (tested at 7.5 µM), hits read low; 300,000 tested, 7.1% active; alpha-synuclein 5'UTR reporter, activators screen; in the data active means activity score below about -60%
* = called active by the depositor.

SMILES	aSyn UTR act
N#C/C(=C\c1ccccc1)c1ccccn1	-100*
O=c1oc2c(CN3CCOCC3)c(O)ccc2c2ccccc12	-72*
COc1ccc(-c2cc3cc(OC)c(OC)cc3cn2)cc1OC	-140*
COc1ccc(NC(=O)c2sc(SC)nc2N)cc1	-197*
CCCN(C(=O)c1ccco1)c1nnc(-c2ccccc2C)s1	-89*
CC(C)(C)c1ccc(/C=C2\Oc3cc(O)ccc3C2=O)cc1	-69*
Cc1ccc(C(=O)CSc2ncnc3ccccc23)o1	-121*
NC(=O)COc1ccc2cc(-c3ccc(F)cc3)c(=O)oc2c1	-75*
NC(=O)C1CCN(Cc2ccc(OCc3ccccc3)cc2)CC1	-95*
CCCCn1c(SCC(=O)N2c3ccccc3CCc3ccccc32)nc2c1c(=O)n(C)c(=O)n2C	74
Cc1cc(C)c2c(N)c(C(=O)Nc3ccccc3F)sc2n1	-157*
Cc1ccc(NC(=O)CSc2ccc(-c3ccc4c(c3)OCO4)nn2)cc1F	-76*
COc1ccc(-c2oc3cc(OC)c(O)c(OC)c3c(=O)c2OC)cc1O	65
COc1ccc(-n2ncc3c(N(C)C4CCCCC4)ncnc32)cc1	94
COCc1nn2c(N)c(-c3ccccc3)cnc2c1-c1ccccc1	-106*
O=C(CSCc1cccc(Br)c1)N1CCOCC1	-67*
C#CCSc1nnc(-c2ccc(C)cc2)o1	-164*
CCCn1c(CN2CCN(C(=O)OCC)CC2)nc2cc(NC(=O)C(C)C)ccc21	-70*
C/C(=N\NC(=O)C1COc2ccccc2O1)c1ccccn1 (centres undefined)	98
Cc1cccc(-c2nnc(SCC(=O)N3CCCC3)o2)c1	-83*
O=C(Nc1ccccc1O)c1cc2cc(Br)ccc2oc1=O	-124*
Cc1ccc(-c2csc(NC(=O)/C=C/c3ccco3)c2C(=O)O)cc1	-79*
O=C(N/N=C/c1cn(Cc2cccc(F)c2)c2ccccc12)c1cc(O)cc(O)c1	59
CC(C)N=C1NN=C(c2cccs2)CS1	-100*
COc1ccc(C2CC(C)(c3ccc(OC)cc3)Nc3ccccc3N2)cc1 (centres undefined)	-192*
SMILES	aSyn UTR act
COc1ccc(N2C(=O)c3ccccc3C2O)cc1 (centres undefined)	-79*
CCCc1cc(C(=O)Nc2cccc(C(C)=O)c2)no1	-80*
COc1cc(O)c2c(=O)cc(-c3ccccc3)oc2c1	-145*
CC(C)Oc1ccccc1C1CC(=O)Nc2cc3c(cc21)OCCO3 (centres undefined)	73
c1ccc(CSc2ccc(-c3cccs3)nn2)cc1	-108*
COc1cccc(C(=O)O/N=C(\N)c2ccc([N+](=O)[O-])cc2)c1	-164*
Cc1ccc2nc(NC(=O)c3ccc(NS(=O)(=O)c4cccs4)cc3)sc2c1	-130*
c1ccc(Nc2ccccc2Nc2ccccn2)nc1	-63*
COc1ccccc1N=C1NC(=O)/C(=C/c2ccc(N(C)C)cc2)S1	-194*
CCCc1cc(C(=O)Nc2cc(C)ccc2O)no1	-250*
COc1ccc(C(=O)N=c2sc3ccccc3n2C)cc1	-193*
CCC(C)(C)c1ccc(Oc2cccc(C(=O)O)c2)cc1	-95*
Fc1ccc(-c2csc(N3CCOCC3)n2)cc1	-129*
Cc1ccc(NC(=O)c2cc3cccc([N+](=O)[O-])c3[nH]2)cc1	-110*
[O-][n+]1c2ccccc2c2n1CCCN=C2c1ccc(Cl)cc1	-149*
CCOC(=O)c1[nH]c(C)c(C(=O)c2cc(F)ccc2F)c1C	74
COc1ccc(/C(N)=N/OC(=O)COc2ccccc2Cl)cc1	-141*
Cc1nc(NC(=O)/C=C/c2ccccc2)sc1C(=O)NCCO	-67*
COC(=O)C1CCN(C(=O)c2oc3c(Cl)cc(C)cc3c2C)CC1	-74*
CCOC(=O)c1sc(Nc2nc3c(F)cccc3s2)cc1C	-280*
CC(C)(C)NC(=O)C(c1ccncc1)N(Cc1ccco1)C(=O)c1ccc(-c2ccccc2)[nH]1 (centres undefined)	-83*
c1ccc(Oc2nc(-c3ccccn3)nc3ccccc23)cc1	-64*
COc1cnc(-c2ccccn2)nc1Oc1ccc(F)cc1F	-118*
Cc1ccc(CN=C(N)Nc2nc(C)cc(C)n2)cc1	117
Cc1cccc(NC(=O)/C=C/c2ccc([N+](=O)[O-])s2)c1	-224*
SMILES	aSyn UTR act
O=C1c2cc(F)ccc2-n2c1nc1ccccc1c2=O	66
O=C(NC(=S)Nc1ccc(N2CCCCC2)cc1)c1cccs1	-104*
Cc1cc(C(=O)N/N=C/c2c[nH]c3ccccc23)c(C)o1	-81*
CC(=O)c1cccc(NC(=S)NC(=O)c2ccccc2C)c1	-64*
O=C(Nc1ccccc1)c1ccn[nH]1	-191*
Cc1cc(=O)[nH]c(S/C=C/c2ccccc2)n1	-78*
CCOC(=O)c1sc(NC(=O)c2ccc(C)o2)nc1C	-287*
COc1cc(C(=O)Nc2cc3c(cc2N2CCCCC2)n(C)c(=O)n3C)cc(OC)c1OC	-79*
O=C1c2ccc3c4c(ccc(c24)C(=O)N1CCCCO)C(=O)N(CCCCO)C3=O	111
CC(=O)Nc1ccc(NC2=C/C(=N/S(=O)(=O)c3cccs3)c3ccccc3C2=O)cc1	83
O=C(O)c1ccc(N/N=C/c2ccc3nccnc3c2)cc1	94
CCOC(=O)Cc1csc(NC(=O)c2cnc3sc(C)cn3c2=O)n1	-112*
CC(C)COc1ccc(C(=O)Nc2ccccc2[N+](=O)[O-])cc1	-212*
C/C(=N\Nc1ccc([N+](=O)[O-])cc1)c1ccc2c(c1)OCO2	-119*
Cc1nc2cc(NC(=O)C3COc4ccccc4O3)ccc2s1 (centres undefined)	-141*
Cc1oc2c(c1C(=O)c1ccccc1)C(=O)C(=O)c1ccccc1-2	127
Nc1ccn([C@@H]2O[C@H](CO)[C@@H](O)[C@@H]2O)c(=O)n1	81
Cc1nnc(NC(=O)c2ccc(Br)cc2)s1	-96*
Cc1ccc(CNc2ccc3c(c2)nc(C)n3C)cc1	-64*
COc1cc(C(=O)/C=C/c2cccnc2)ccc1O	-107*
Cc1ccc(-c2nc3ccccc3s2)cc1NC(=S)NC(=O)c1ccccc1	-116*
CN(C(=O)c1ccc(OC2CCN(CCc3ccccc3)CC2)cc1)C1CCCCC1	-125*
Cc1ccc(C2=N/C(=C\N3CCCCC3)C(=O)O2)cc1	-105*
CC(C)c1ccc(/C=N/Nc2ccc(C(=O)O)cc2)cc1	85
COC(=O)c1cc(C(=O)Nc2nc3ccccc3[nH]2)cc([N+](=O)[O-])c1	-162*
SMILES	aSyn UTR act
O=C(COc1ccccc1Cl)Nc1ccc2c(c1)OCCO2	-151*
O=C(O)c1cccc(NC2=C(Cl)C(=O)c3ccccc3C2=O)c1	-191*
Cc1ccc(C(=O)NCC(=O)NC23CC4CC(CC(C4)C2)C3)cc1	-76*
COc1cc(/C=C(/C#N)c2nc3ccccc3[nH]2)ccc1OC(=O)c1ccco1	-114*
Clc1nc(-c2ccccc2)ncc1Oc1ccccc1	-64*
Cc1cccc(C(=O)NC2CCCCCCC2)c1	-214*
Cc1ccc(C(=O)NCCC(=O)N2CCCC2)cc1	-146*
O=C1c2sc3nc4n(c(=O)c3c2CCC1Br)CCCCC4 (centres undefined)	-180*
